Screens (PubChem)
ABCB6 inh 2: ABCB6 transporter inhibitors, primary screen, K562-ABCB6 cells, flow cytometry, MLPCN library; K562-ABCB6 porphyrin accumulation, 1 h; hits give low values; fluorescence ratio to DMSO, % at 10 µM; 360,000 tested, 0.19% active; ATP-binding cassette sub-family B member 6 (Homo sapiens), Q9NP58;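 active means fluorescence ratio to DMSO below 75%, the collection mean minus 3 SD; inconclusive means too few cells collected in the well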;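 further: signal is porphyrin accumulated inside mitochondria; 100% equals median channel fluorescence of DMSO control wells; lower ratio means ABCB6 inhibition with less porphyrin fluorescence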
Target sequence (Q9NP58 whole entry, looked up): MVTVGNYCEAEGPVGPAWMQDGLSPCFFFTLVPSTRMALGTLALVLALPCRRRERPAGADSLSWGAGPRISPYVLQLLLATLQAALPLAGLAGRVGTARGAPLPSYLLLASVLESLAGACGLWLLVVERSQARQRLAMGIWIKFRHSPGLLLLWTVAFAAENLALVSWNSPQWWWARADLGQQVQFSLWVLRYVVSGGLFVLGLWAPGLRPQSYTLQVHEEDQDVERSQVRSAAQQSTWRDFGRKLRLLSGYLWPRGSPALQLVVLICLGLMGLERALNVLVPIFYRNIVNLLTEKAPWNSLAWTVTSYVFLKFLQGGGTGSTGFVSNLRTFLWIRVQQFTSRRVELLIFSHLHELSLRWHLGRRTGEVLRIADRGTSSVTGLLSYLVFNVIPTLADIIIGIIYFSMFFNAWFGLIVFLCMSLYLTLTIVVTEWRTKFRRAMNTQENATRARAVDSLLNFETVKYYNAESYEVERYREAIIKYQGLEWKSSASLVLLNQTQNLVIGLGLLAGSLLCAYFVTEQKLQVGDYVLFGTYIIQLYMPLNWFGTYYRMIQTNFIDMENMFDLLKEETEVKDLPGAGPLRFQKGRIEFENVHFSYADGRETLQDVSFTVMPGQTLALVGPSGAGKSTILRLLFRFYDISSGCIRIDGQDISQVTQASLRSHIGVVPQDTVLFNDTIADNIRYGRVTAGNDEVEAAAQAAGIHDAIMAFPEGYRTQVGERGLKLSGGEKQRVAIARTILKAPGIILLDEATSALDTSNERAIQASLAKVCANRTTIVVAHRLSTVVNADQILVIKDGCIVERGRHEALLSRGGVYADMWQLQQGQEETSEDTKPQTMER
TLR9-MyD88 block: inhibitors of TLR9-MyD88 association in cells, primary screen, cell-based, CHO, BLA complementation, fluorescence | Toll-like receptor 9 (Homo sapiens) + Myeloid differentiation primary response protein … | CCF4 FRET ratio | inhibition, % at 4.98 µM | 340,000 tested, 0.21% active | AID 504734, 2011;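 active means inhibition above the mean over all tested compounds plus 3 SD, cut at about 21% in these data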;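 further: 0% = DMSO only wells and 100% = clavulanate BLA inhibitor control wells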
Myeloid diff 2: induction of myeloid progenitor differentiation, primary screen, cell-based, flow cytometry, MLPCN library; ER-HoxA9 myeloid progenitors, lysozyme-GFP differentiation; calls only at 10 µM; 360,000 tested, 1% active; AID 624256, 2012;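 active means normalized GFP-positive differentiation at or above the plate's own cutoff, the solvent-only control mean plus 3 SD; inconclusive means no clear call, values can overlap the other calls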;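 further: cells exposed to compound for four days before flow analysis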
TLR4-MyD88 BLA: inhibitors of TLR4-MyD88 association in cells, primary screen, cell-based, HeLa CL3-4, BLA complementation, FRET ratio | Toll-like receptor 4 (Homo sapiens) + Myeloid differentiation primary response protein … | HeLa CL3-4 TLR4/MyD88 BLA complementation | inhibition, % at 8.4 µM | 200,000 tested, 0.18% active; in the data active means inhibition above about 25%;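 further: 0% = vehicle and 100% = reference inhibitor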
NOD2 RIPK2 PPI: NOD2-RIPK2 binding disruptors in cells, primary screen, fluorescence, CHO cells, BLA complementation; Receptor-interacting serine/threonine-protein kinase 2 (Homo sapiens), O43353; CCF4 ratio; inhibition, % at 4.98 µM; 360,000 tested, 0.38% active; AID 624267, 2012; in the data active means inhibition above about 21%;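 further: 0% = vehicle only and 100% = reference blocker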
* marks the source's active call; other numbers are inactive results; ! = not active in a repeat. A selection: hits, their analogues and other compounds. The true share with any hit is near 1.7%.

CC(C)[C@H](NC(=O)c1ccco1)C(=O)Nc1ccc(OC(F)F)cc1 was read as ABCB6 inh 2 97, TLR9-MyD88 block -3, Myeloid diff 2 inactive and NOD2 RIPK2 PPI -12.
For Cc1noc(C)c1C(=O)Nc1nc2ccc(Cl)cc2s1 the results were ABCB6 inh 2 95, TLR9-MyD88 block -3, Myeloid diff 2 inconclusive and NOD2 RIPK2 PPI -9.
`COc1ccc(N(Cc2cc3cccc(C)c3[nH]c2=O)S(=O)(=O)c2ccc(OC)cc2)cc1` gave ABCB6 inh 2 98, TLR9-MyD88 block 2, Myeloid diff 2 active and NOD2 RIPK2 PPI -2.
`COCCCn1c(C)nc2c(c1=O)c1nc3ccccc3nc1n2CCc1ccccc1` gave ABCB6 inh 2 97, TLR9-MyD88 block 4, Myeloid diff 2 active, TLR4-MyD88 BLA -15 and NOD2 RIPK2 PPI 3.
CC1CCCCC1NC(=O)C1CCC(CNS(=O)(=O)c2ccc3c(c2)C(C)(C)C(=O)N3C)CC1 (centres undefined) was read as ABCB6 inh 2 98, Myeloid diff 2 inactive and NOD2 RIPK2 PPI -13.
CC1CC(=O)C2=C(C1)Nc1ccccc1N(C(=O)COc1ccccc1)C2c1ccco1 (centres undefined) was read as ABCB6 inh 2 95, TLR9-MyD88 block -7, Myeloid diff 2 active, TLR4-MyD88 BLA 10 and NOD2 RIPK2 PPI -6.
Screening CN(C)CCCN(C(=O)c1cccs1)c1nc(-c2ccccc2)cs1 returned ABCB6 inh 2 100, TLR9-MyD88 block 3, Myeloid diff 2 active, TLR4-MyD88 BLA 4 and NOD2 RIPK2 PPI 9.
Cc1c(NC(=O)COC(=O)c2cc(-c3ccc(-c4ccccc4)cc3)nc3ccccc23)c(=O)n(-c2ccccc2)n1C was read as ABCB6 inh 2 95, TLR9-MyD88 block -4, Myeloid diff 2 active, TLR4-MyD88 BLA -10 and NOD2 RIPK2 PPI 2.
Screening COc1cc(C)c(S(=O)(=O)NCc2ccc3c(c2)OCO3)cc1C returned ABCB6 inh 2 71*, TLR9-MyD88 block -3, Myeloid diff 2 inactive, TLR4-MyD88 BLA -10 and NOD2 RIPK2 PPI -1.
`COc1ccc(C(=O)Nc2cc(-c3ccc(C)cc3)no2)cc1` gave ABCB6 inh 2 99, TLR9-MyD88 block -1, Myeloid diff 2 inactive and NOD2 RIPK2 PPI -18.
`O=C(O)c1ccccc1C(=O)Nc1ccccc1` gave ABCB6 inh 2 98, TLR9-MyD88 block -4, Myeloid diff 2 inactive, TLR4-MyD88 BLA 13 and NOD2 RIPK2 PPI 1.
`O=c1c(/C=C(\O)c2ccc(F)cc2)nc2ccccc2n1-c1ccccc1` gave ABCB6 inh 2 inactive, TLR9-MyD88 block 2, Myeloid diff 2 active, TLR4-MyD88 BLA 21 and NOD2 RIPK2 PPI 4.
Screening CCCCCCN1C[C@@H](O)[C@H](n2cc(-c3ccc(F)cc3)nn2)C[C@@H]1c1ccccc1 returned ABCB6 inh 2 96, TLR9-MyD88 block 5, Myeloid diff 2 inactive and NOD2 RIPK2 PPI -13.
Cc1cc(/C=C(\C#N)c2nnc(N3CCOCC3)n2-c2ccccc2)c(C)n1-c1ccccc1 was read as TLR4-MyD88 BLA 2.
For CCOC(=O)c1c(C)nc2sc(C(N)=O)c(N)c2c1-c1ccccc1 the results were ABCB6 inh 2 99, TLR9-MyD88 block -2, Myeloid diff 2 inactive, TLR4-MyD88 BLA 6 and NOD2 RIPK2 PPI 2.
`Nc1ccc2nc(-c3cccnc3)[nH]c2c1` gave ABCB6 inh 2 104, TLR9-MyD88 block 7, Myeloid diff 2 inactive, TLR4-MyD88 BLA -15 and NOD2 RIPK2 PPI -9.
`Cn1nnnc1Sc1ncnc2scc(-c3ccccc3Br)c12` gave ABCB6 inh 2 94, TLR9-MyD88 block 4, Myeloid diff 2 active and NOD2 RIPK2 PPI 4.
`Cc1cc(C)cc(Nc2nc(-c3ccc(S(=O)(=O)N4CCCC4)cc3)cs2)c1` gave ABCB6 inh 2 93, TLR9-MyD88 block 2, Myeloid diff 2 active, TLR4-MyD88 BLA -4 and NOD2 RIPK2 PPI -3.
For CC(C)c1ccc(NC(=O)c2ccc(NS(C)(=O)=O)cc2)cc1 the results were ABCB6 inh 2 100, TLR9-MyD88 block 2, Myeloid diff 2 active, TLR4-MyD88 BLA -3 and NOD2 RIPK2 PPI -7.
`Cc1cc(C)cc(CC(=O)N2CCC2(C)C(=O)NS(=O)(=O)c2ccc(C(C)(C)C)cc2)c1` (centres undefined) gave ABCB6 inh 2 94, Myeloid diff 2 inactive and NOD2 RIPK2 PPI 3.
For CN1C(=O)CC(c2cn(Cc3ccccc3)c3ccccc23)C1=O (centres undefined) the results were ABCB6 inh 2 107, TLR9-MyD88 block 10, Myeloid diff 2 active and NOD2 RIPK2 PPI 0.
COCCN1CCN(C(=O)c2cc(COc3cncc(Cl)c3)on2)CC1 was read as ABCB6 inh 2 101, TLR9-MyD88 block 8, Myeloid diff 2 inactive and NOD2 RIPK2 PPI -2.
CCOC(=O)c1c(-c2ccc(C)cc2)csc1NC(=O)/C(C#N)=C/c1ccc(O)c(OC)c1 was read as ABCB6 inh 2 480, TLR9-MyD88 block 6, Myeloid diff 2 active, TLR4-MyD88 BLA 6 and NOD2 RIPK2 PPI 1.
`COc1ccc2cc1Oc1ccc(cc1)C[C@H]1c3c(cc(OC)c4c3Oc3c(ccc5c3[C@H](C2)N(C)CC5)O4)CCN1C` gave ABCB6 inh 2 99, TLR9-MyD88 block -2, Myeloid diff 2 inconclusive and NOD2 RIPK2 PPI 3.
`Cc1ccc(-n2nnnc2SCC(=O)NCC2(N3CCOCC3)CCCCC2)c(C)c1` gave ABCB6 inh 2 97, TLR9-MyD88 block -7, Myeloid diff 2 inactive and NOD2 RIPK2 PPI -4.
`O=C(NC1CCN(Cc2ccccc2)CC1)C1CCN(S(=O)(=O)c2cccc3cccnc23)CC1` gave ABCB6 inh 2 95, TLR9-MyD88 block -5, Myeloid diff 2 inactive, TLR4-MyD88 BLA -7 and NOD2 RIPK2 PPI 0.
`CCN(CC)CCNC(=O)C12CC3CC(CC(C3)C1)C2` gave ABCB6 inh 2 98, TLR9-MyD88 block -7, Myeloid diff 2 active, TLR4-MyD88 BLA 8 and NOD2 RIPK2 PPI 1.
For NCCCC(N)(C(=O)O)C(F)F (centres undefined) the results were ABCB6 inh 2 101, TLR9-MyD88 block -5, Myeloid diff 2 active, TLR4-MyD88 BLA -6 and NOD2 RIPK2 PPI -4.
Screening COc1cc2oc3ccc(C#Cc4ccc(N)cc4)cc3c(=O)c2cc1OC returned ABCB6 inh 2 87, TLR9-MyD88 block -12, Myeloid diff 2 inactive and NOD2 RIPK2 PPI -2.
`CCN1CCN(Cc2ccc(NC(=O)c3ccc(C)c(NC(=O)N4CCNC4=O)c3)cc2C(F)(F)F)CC1` gave ABCB6 inh 2 98, TLR9-MyD88 block -4, Myeloid diff 2 active! and NOD2 RIPK2 PPI 6.
CC1(C(=O)Nc2cnc3ccccc3c2)CCN1C(=O)C/C=C/c1ccccc1 (centres undefined) was read as ABCB6 inh 2 107, Myeloid diff 2 inactive and NOD2 RIPK2 PPI -10.
